Test results as given in PubChem BioAssay (NCATS).

Experiment: qHTS drug screen for cell cycle checkpoint inhibitors in PARPi-resistant BRCA-mutant ovarian cancer cell lines. (AID 1963452)
Conditions: PEO1/OlaR viability, CellTiter-Glo luminescence, 96 h; measured here: PEO4 Z-AUC; stronger effect = lower value
Method in brief: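 PEO1, PEO4 and PEO1/OlaR ovarian cancer cells, 600 per well, exposed 96 h at 37C to a dilution series. Viability read by CellTiter-Glo luminescence, normalized to DMSO and empty wells; activity summarized as Z-AUC.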
In the case of `C[C@H](NC(=O)c1sccc1OCc1ccc(Cl)cc1)c1ccccc1`, the Z-AUC is reported as -0.0391.
`CC#CCn1c(N2CCC[C@@H](N)C2)nc2c1c(=O)n(Cc1nc(C)c3ccccc3n1)c(=O)n2C` gave a Z-AUC of -0.262.
In the case of `N#Cc1ccc(NC(=O)Nc2ccccc2Br)c2n[nH]nc12`, the Z-AUC is reported as 1.04.
In the case of `O=C(Nc1cccc(Br)c1)c1cccc(S(=O)(=O)N2CCCCCC2)c1`, the Z-AUC is reported as -0.0385.
`CO[C@@H](C(=O)N1Cc2[nH]nc(NC(=O)c3ccc(N4CCN(C)CC4)cc3)c2C1)c1ccccc1` showed a Z-AUC of -0.117.
Work on `Nc1ncnc2ccccc12` yielded a Z-AUC of 0.705.
In the case of `COc1cc(N2CCC(N3CCN(C)CC3)CC2)ccc1Nc1ncnc(Nc2ccccc2S(=O)(=O)C(C)C)n1`, the Z-AUC is reported as 0.238.
For `CS(=O)(=O)N(Cc1ccco1)CC(O)Cn1c2ccccc2c2ccccc21` (centres undefined), the Z-AUC was 0.481.
In the case of `COc1cc2ncnc(-n3nc(-c4ccccn4)nc3N)c2cc1OC`, the Z-AUC is reported as 0.697.
Work on `Clc1ccc(COC(Cn2ccnc2)c2ccc(Cl)cc2Cl)cc1` (centres undefined) yielded a Z-AUC of 0.161.
`CC(C)OC(=O)C(C)(C)Oc1ccc(C(=O)c2ccc(Cl)cc2)cc1` showed a Z-AUC of 0.0191.
Work on `CCn1c(C(=O)N(C2CC2)C2CC2)cc2c3c(ncn3C)c(Nc3cc(C)n(C)n3)nc21` yielded a Z-AUC of 1.3.
Work on `CN(C)Cc1cccc(N=C(c2ccccc2)c2c(O)[nH]c3cc(C(=O)N(C)C)ccc23)c1` yielded a Z-AUC of -1.01.
In the case of `CCNc1cc(NC2CCC(O)CC2)nc(Nc2ccc3c(ccn3Cc3ccccc3)c2)n1` (centres undefined), the Z-AUC is reported as 0.72.
`O=c1cc(-c2cccc3c2Sc2ccccc2S3)oc(N2CCOCC2)c1` showed a Z-AUC of 0.875.
`O=C(CCCCCCC(=O)Nc1ccccc1)NO` showed a Z-AUC of -0.541.
With `CNC1CCC(N(Cc2cccc(-c3ccncc3)c2)C(=O)c2sc3c(F)ccc(F)c3c2Cl)CC1` (centres undefined) the Z-AUC was -1.33.
For `COc1ccc2cccc(CCNC(C)=O)c2c1`, the Z-AUC was -0.326.
`CN(C)Cc1ccc(-c2nc3cccc4c3n2CCNC4=O)cc1` showed a Z-AUC of 0.475.
Work on `N[C@@]1(C(=O)O)CS(=O)(=O)[C@H]2[C@H](C(=O)O)[C@H]21` yielded a Z-AUC of 0.235.
`NC(CO)(CO)CCc1ccc(Sc2cccc(OCc3ccccc3)c2)cc1Cl` showed a Z-AUC of -0.274.
For `Cc1ccn(-c2ccc(-c3ncco3)cc2)c(=O)c1-c1ccc2nc(N)ncc2c1`, the Z-AUC was 1.07.
In the case of `CCc1ccc(OCc2ccccc2C(=O)Nc2ccc3nc(C)cc(N)c3c2)cc1`, the Z-AUC is reported as -0.159.
For `COCCOc1nc(-c2ccc(Cl)c(Cl)c2)n(-c2ccc(NC(=O)CCl)cc2)n1`, the Z-AUC was -0.069.
`CCOc1ccc(Nc2nc(-c3c(C)nc4ccccn34)cs2)cc1` gave a Z-AUC of 0.137.
`COC(=O)[C@@H]1[C@H]2C[C@H]3c4[nH]c5ccccc5c4CCN3C[C@@H]2CC[C@@H]1O` gave a Z-AUC of 0.659.
Work on `COc1cc(Nc2ncc(F)c(Nc3ccc4c(n3)NC(=O)C(C)(C)O4)n2)cc(OC)c1OC` yielded a Z-AUC of 1.16.
`N[C@H](CSC(c1ccccc1)(c1ccccc1)c1ccccc1)C(=O)O` gave a Z-AUC of 0.85.
For `COc1cccc([C@@H](C)NCCCc2ccccc2Cl)c1`, the Z-AUC was 0.597.
For `c1cc(-c2sc(-c3ccncc3)c(-c3ccncc3)c2-c2ccncc2)ccn1`, the Z-AUC was 1.03.
For `COc1cccc(-c2cc(=O)c3ccccc3o2)c1N`, the Z-AUC was -0.869.
With `CC(C)(C)c1cc(C(=O)O)c(NC(=O)Nc2ccc3[nH]ncc3c2)s1` the Z-AUC was -0.766.
Molecule `COc1ccc(-c2coc3cc(O)cc(O)c3c2=O)cc1` has a Z-AUC of 1.85.
For `CC(C)(C)C(=O)Oc1ccc2c(c1)nc(NC(=O)c1cccc([N+](=O)[O-])c1)n2CCCO`, the Z-AUC was -0.141.
